Test results reported in PubChem BioAssay (NCI).
This is part of a sample that, as a whole, favours compounds with a hit. Of some 83,000 tested, about 20% had one in any assay.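 Assay: single dose, 48 h. Readout: percent growth (0 = no net growth; negative = cell death). Active: <10.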 Activity calls are given as the source filed them.

What was measured:
Assay in all cases: NCI-60 one-dose screen, 48 h (100 = growth as untreated, 0 = no growth, -100 = all killed)
[1] = test system: HT29 colon; conditions: 10 µM unless noted
[2] = test system: SNB-75 CNS; conditions: 10 µM unless noted
[3] = test system: SNB-19 CNS; conditions: 10 µM unless noted
[4] = test system: U251 CNS; conditions: 10 µM unless noted
[5] = test system: PC-3 prostate; conditions: 10 µM unless noted
[6] = test system: SK-MEL-5 melanoma; conditions: 10 µM unless noted
[7] = test system: UACC-62 melanoma; conditions: 10 µM unless noted
[8] = test system: LOX IMVI melanoma; conditions: 10 µM unless noted
[9] = test system: SK-MEL-28 melanoma; conditions: 10 µM
[10] = test system: SK-MEL-2 melanoma; conditions: 10 µM unless noted

Measured: growth

COC(=O)/C(CCC=C(C)C)=C1\[C@@H](OC(C)=O)C[C@@]2(C)[C@H]1CC(=O)N[C@H]1[C@@]3(C)CCNC(=O)[C@@H](C)[C@@H]3CC[C@@]12C
inactive: [1] 102% | [2] 96.2% | [3] 98.6% | [4] 102% | [5] 97.8% | [6] 95.4% | [7] 96.3% | [8] 97.9% | [9] 106% | [10] 106%

CCn1c(SCC(=O)Nc2cc(C(F)(F)F)ccc2Cl)nc2ccccc2c1=O
inactive: [1] 15.7% | [2] 13.4% | [3] 93.5% | [4] 47.9% | [5] 17.5% | [6] 25.7% | [10] 87.3%
active: [7] -79.1% | [8] -7.15% | [9] -28.6%

N#C/C(=C1\SC(=O)CN1c1ccccc1)c1nc2ccccc2s1
inactive: [1] 108% | [2] 88.7% | [3] 94.3% | [4] 91.9% | [5] 92% | [6] 93.3% | [7] 91.1% | [8] 88.3% | [9] 106% | [10] 86.1%

COc1cc2cc3c(=O)n4c(cc5cc(OC)ncc54)c(=O)n3c2cn1
inactive: [1] 111% | [2] 94.2% | [3] 105% | [4] 104% | [5] 97.2% | [6] 109% | [7] 111% | [8] 100% | [9] 106% | [10] 98%

Cc1c(-c2noc(-c3ccc([N+](=O)[O-])cc3)n2)no[n+]1[O-]
inactive: [1] 105% | [2] 89.8% | [3] 99.8% | [4] 99.8% | [5] 92.5% | [6] 92.1% | [7] 87.6% | [8] 97.7% | [9] 108% | [10] 101%

O=C1CCC(N2C(=O)c3cccc(NCCCCCCOc4ccc(Nc5nccc(Nc6ccccc6)n5)cc4)c3C2=O)C(=O)N1 (stereo not given)
active: [6] 7.47%
inactive: [1] 88.1% | [2] 89% | [3] 86.3% | [4] 83.3% | [5] 73.4% | [7] 71.3% | [8] 88.1% | [9] 82.9% | [10] 82.5%

O=C(NC1CCN(Cc2ccccc2)CC1)c1cc(C(=O)NC2CCN(Cc3ccccc3)CC2)cc(C(=O)NC2CCN(Cc3ccccc3)CC2)c1
inactive: [1] 75% | [2] 68% | [3] 85.7% | [4] 72.4% | [5] 74.4% | [6] 85.2% | [7] 84.9% | [9] 95.6% | [10] 73.6%
active: [8] -69.6%

COc1cc(/C=C2\CN(C)C/C(=C\c3cc(CN4CCCCC4)c(O)c(OC)c3)C2=O)cc(CN2CCCCC2)c1O
inactive: [2] 66.9% | [3] 70.9% | [4] 15% | [5] 32.7% | [6] 70.6% | [7] 60.6% | [9] 93.5% | [10] 73.2%
active: [1] 3.56% | [8] 5.17%

O=C(c1ccccc1)N(C(=S)NCCc1ccc(Cl)cc1)c1ccc(Cl)cc1
active: [8] -16.6%
inactive: [1] 37.6% | [2] 74.8% | [3] 59.3% | [4] 47.8% | [5] 66.2% | [6] 67.2% | [7] 76.8% | [9] 42.8% | [10] 40.7%

COc1cc(C(=O)Nc2ccc(-c3nc4ccccc4[nH]3)cc2)cc(OC)c1OC
inactive: [1] 14.8% | [2] 42.9% | [3] 53.8% | [4] 25% | [5] 52.5% | [6] 65.7% | [7] 47.2% | [8] 36% | [9] 50% | [10] 105%

COc1cc(C(=O)O/N=C(\N)Cc2cccc3ccccc23)cc(OC)c1OC
active: [1] -74.3% | [2] -19.4% | [4] -67.8% | [6] -97.9% | [7] -88.3% | [8] -81.9% | [9] -97% | [10] -80.9%
inactive: [3] 68.2% | [5] 27.6%

CC(C)CCNCC(O)Cn1c2ccccc2c2ccccc21 (stereo not given)
active: [1] -12.7% | [2] -3.3% | [6] -20.6% | [8] 1.91%
inactive: [3] 24.4% | [4] 14.4% | [5] 20.2% | [7] 14.1% | [9] 14.9% | [10] 13.7%

COc1ccccc1N1C(=N)S/C(=C\c2ccc(OCc3ccccc3F)cc2)C1=O
inactive: [1] 108% | [2] 76% | [3] 90.9% | [4] 78.9% | [5] 66.9% | [6] 92.5% | [7] 63.7% | [8] 80.1% | [9] 95% | [10] 82.7%

Cc1cccc2c(=O)c3c(sc12)c(NCCN)nc1ccccc13
inactive: [2] 15.2%
active: [1] -54.9% | [3] -2.48% | [4] -77.2% | [5] -42.9% | [6] -22.9% | [7] -86.6% | [8] -92.9% | [9] -86.1% | [10] -34.9%

O=C(O)c1cn(C2CC2)c2cc(N3CCN(C(=O)C[n+]4ccccc4)CC3)c(F)cc2c1=O
inactive: [1] 109% | [2] 97.2% | [3] 99.4% | [4] 92.4% | [5] 106% | [6] 101% | [7] 105% | [8] 98.1% | [9] 112% | [10] 96.5%

CCOC(=O)c1cc2c(n1Cc1cc(OC)cc(OC)c1)-c1oncc1CCC2
inactive: [2] 16.3% | [3] 28.5% | [4] 17.3% | [5] 33.2% | [7] 31.6% | [8] 25.3% | [9] 53.3% | [10] 41.8%
active: [1] 6.58% | [6] 1.12%

O=C(Nc1ccc(-c2nc3ccc(NC(=O)c4ccc(Cl)cc4)cc3[nH]2)cc1)c1ccc(Cl)cc1
inactive: [3] 35.2% | [5] 38.3%
active: [1] -58.1% | [2] -31.6% | [4] 2.01% | [6] 9.75% | [7] 0.642% | [8] -49.6% | [9] 7.47% | [10] -33.9%

CCOc1ccc2c(c1)CN(Cc1ccc(Cl)cc1)CO2
active: [2] -39.4%
inactive: [1] 57.3% | [3] 18.1% | [4] 25.4% | [5] 49.1% | [6] 74.1% | [7] 62.4% | [8] 35.2% | [9] 41.9% | [10] 50.4%

O=C1c2cc(Br)ccc2Oc2cc([N+](=O)[O-])ccc2N1c1ccc(I)cc1F
inactive: [1] 99.6% | [2] 89.5% | [3] 94% | [4] 94.4% | [5] 103% | [6] 99.2% | [7] 87.2% | [8] 93.5% | [9] 113% | [10] 101%

O=c1c(-c2nc3ccccc3[nH]2)cc2ccccc2n1Cc1cn(Cc2ccc(N3CCOCC3)cc2)nn1
inactive: [1] 56.3% | [3] 48% | [4] 64.3% | [5] 65.9% | [6] 71.9% | [7] 79.2% | [8] 78.7% | [9] 76.2% | [10] 86.9%
active: [2] 5.39%

Cc1ccc(Nc2nc(N)c3ccccc3n2)cc1Cl
inactive: [1] 27.4% | [2] 95.2% | [3] 84.4% | [4] 61.8% | [5] 60.4% | [6] 60.2% | [7] 53.9% | [8] 40.4% | [9] 102% | [10] 50.9%

COc1ccc(OC)c(NC(=O)/C(C#N)=C/c2ccco2)c1
inactive: [1] 91.8% | [2] 82.2% | [3] 93.8% | [4] 94.2% | [5] 89.7% | [6] 102% | [7] 86.5% | [8] 98.2% | [9] 104% | [10] 87.1%

COC(=O)C1(C)CCC[C@]2(C)[C@H]3C[C@H]4C(C(C)C)=C[C@]3(CC[C@@H]12)[C@H]1[C@@H]4[C@@H](OCC#CCN2CCOCC2)CC[C@@H]1OCC#CCN1CCOCC1 (stereo not given in full)
inactive: [1] 77.6% | [2] 93.1% | [3] 79% | [4] 70.9% | [5] 53.9% | [6] 80.2% | [7] 61% | [8] 89% | [9] 90.5% | [10] 89.3%

O=C(NCc1ccco1)C1CN(c2ccc(Cl)cc2)N(c2ccc(Cl)cc2)C1=O (stereo not given)
inactive: [1] 16.4% | [2] 16.8% | [3] 54.4% | [4] 33.9% | [5] 27% | [6] 41.8% | [7] 24.4% | [8] 45.9% | [9] 66.2% | [10] 49.2%

CN(C)c1ccc(/C=C/c2ccnc3c(O)cccc23)cc1
active: [6] 8.23% | [7] -27.6%
inactive: [1] 98.6% | [2] 28.5% | [3] 26.4% | [4] 12% | [5] 32% | [8] 13.1% | [9] 29.1% | [10] 11.8%

COc1ccc2oc(=O)cc(Cn3cc(Cn4cnc5c4c(=O)n(C)c(=O)n5C)nn3)c2c1
inactive: [1] 99% | [2] 93.8% | [3] 99.5% | [4] 101% | [5] 102% | [6] 98.9% | [7] 91.7% | [8] 98.2% | [9] 105% | [10] 106%

COc1ccc(C)c2sc(N(Cc3cccnc3)C(=O)c3ccc(C#N)cc3)nc12
active: [4] 1.87% | [6] -62.2% | [7] -33.3% | [8] -7.23%
inactive: [1] 16% | [2] 15.4% | [3] 12.4% | [5] 16% | [9] 15.9% | [10] 13.1%
